The record followed here is PubChem BioAssay (NCATS).

Results filed as inconclusive are left out. The source made the active and inactive calls. Calls follow the shape of the dose curve; as a rule, active = well fitted inhibition curve with a large enough effect in the repeat runs; inconclusive = weak or mixed curves; inactive = no such curve, though single readings can be large or run the other way.
Potency is read from the fitted curve at half-maximal effect.

Cytochrome P450 2C9 (Homo sapiens), sequence (P11712 whole entry, looked up): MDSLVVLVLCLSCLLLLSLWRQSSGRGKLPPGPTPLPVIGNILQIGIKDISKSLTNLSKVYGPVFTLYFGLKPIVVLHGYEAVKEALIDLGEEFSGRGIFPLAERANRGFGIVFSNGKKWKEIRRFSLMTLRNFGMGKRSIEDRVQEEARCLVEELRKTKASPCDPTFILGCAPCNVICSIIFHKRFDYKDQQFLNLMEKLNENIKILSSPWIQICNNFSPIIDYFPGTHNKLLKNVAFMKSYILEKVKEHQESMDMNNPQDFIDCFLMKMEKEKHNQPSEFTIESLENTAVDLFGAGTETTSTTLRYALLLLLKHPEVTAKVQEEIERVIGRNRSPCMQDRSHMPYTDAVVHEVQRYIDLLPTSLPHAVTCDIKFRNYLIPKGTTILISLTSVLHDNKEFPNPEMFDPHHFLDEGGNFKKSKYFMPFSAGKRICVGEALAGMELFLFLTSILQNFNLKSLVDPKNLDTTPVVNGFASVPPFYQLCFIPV

This test concerns the target Cytochrome P450 2C9 (Homo sapiens) (UniProt P11712). Nature of the test: Cytochrome P450 family 2 subfamily C member 9 (CYP2C9) small molecule antagonists: luciferase biochemical (cell-free) qHTS assay (AID 1645842). Also: nearly all actives have a fitted effect of over 55% in size. To be noted: P450-Glo CYP2C9 enzyme assay, luciferin luminescence; series mostly up to 57.4 µM. Put shortly: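 Luminescence, after 20 min with luciferin detection reagent, reflected CYP2C9 turnover during a 1 h NADPH-driven reaction at 37C. Enzyme-substrate mix contained 0.4% bovine serum albumin and was preincubated with compound 10 min at room temperature.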
(In qHTS, concentration-response curves come from the screen itself.)
For `Cc1ccc(Cn2ccnc2SCC(=O)Nc2nc3ccccc3s2)cc1`, the Potency is 8.49 µM (active). Consider `COc1ccc(Cn2c(CCC(=O)Nc3cc(C)cc(C)c3)nc3cccnc32)cc1`, for which the Potency was 6.74 µM (active). Take `CCOc1ccc(S(=O)(=O)NCc2ccc3c(c2)CCN3C(=O)c2ccc(C)cc2)cc1`: the Potency is 0.301 µM (active).

With `O=C(CSc1nc2ccccc2n1Cc1cccc(F)c1)N1CCN(c2ccc(F)cc2)CC1`, the Potency is 3.38 µM (active). `CCOc1cc(C(Nc2cc(C)ccn2)c2ccc3cccnc3c2O)ccc1OC` (stereo not given): the Potency is 12.6 µM (active). `CCc1ccc(C2=CC(c3c(F)cccc3Cl)n3c(nc4ccccc43)N2)cc1` (stereo not given): the Potency was 5.35 µM (active). With `COc1ccc(Cn2c(SCC(=O)N3CCN(c4ccc(F)cc4)CC3)nc3ccccc32)cc1` the figure was 1.69 µM (active).

Turning to `CCOc1ccc(CNC(=O)Cn2c(=O)c3cccn3c3ccc(F)cc32)cc1`, the Potency entry is “inactive”. In the case of `C=C1CC[C@H](O)C/C1=C\C=C1/CCCC2(C)C1CCC2C(C)CCCC(C)C` (stereo not given in full), the Potency is 23.9 µM (active). Regarding `CCOC(=O)N1CCc2c(sc3c2c(=O)n(Cc2ccccc2)c(=O)n3CC(=O)Nc2ccc(F)cc2)C1`, the Potency is 2.39 µM (active).

Consider `COc1cccc(CNC(=O)C2CCCN(c3nn4cc(-c5ccc(C)cc5)nc4s3)C2)c1` (stereo not given), for which the Potency is 2.39 µM (active).

With `CC1(C#N)CCN(c2c(C(=O)N3CCC(C(=O)C4CC4)CC3)cnc3cc(F)c(F)cc23)CC1`, the Potency was 9.52 µM (active). On to `COC(=O)c1c(SCC(=O)Nc2ccccc2C(F)(F)F)[nH]c2ccc(Cl)cc2c1=O`, for which the Potency is 1.9 µM (active). As for `CCOC(C(=O)N(C)CCN(C)CCc1ccccc1)(c1ccccc1)c1ccccc1`, the Potency is 6.01 µM (active). Regarding `COc1ccc(Cl)cc1NC(=O)CN1C(=O)CSc2ccc(S(=O)(=O)N3CCCC3)cc21`, the Potency is 0.756 µM (active). As for `CCOc1ccc(CCNC(=O)CCCn2nc(C)c3sc4ccccc4c3c2=O)cc1OCC`, the Potency was 2.68 µM (active). Turning to `COc1ccc(CNC(=O)c2nc(SCc3ccccc3F)ncc2Cl)cc1`, the Potency result was “inactive”. With `Cn1c(=O)c2c(nc(OC3CCN(C(=O)C4CC4)CC3)n2CCC(C)(C)C)n(C)c1=O` the figure was 12 µM (active); with `COc1cc(Cl)c(C)cc1NC(=O)CSc1ncc(S(=O)(=O)c2ccc(C(C)(C)C)cc2)c(=O)[nH]1`, 0.425 µM (active).

On to `Cc1oc(-c2cccc(Cl)c2)nc1Cn1c(SCc2ccccc2F)nc2ccncc21`, for which the Potency is 7.56 µM (active).

Consider `CN(C)S(=O)(=O)n1cc(/C=C(\NC(=O)c2ccccc2)C(=O)NCCCn2ccnc2)c2ccccc21`, for which the Potency was 0.213 µM (active). For the compound `CC(=O)Nc1ccc(C)cc1-c1nc2ccccc2n(CC(=O)Nc2cc(Cl)ccc2C)c1=O`, the Potency is 3.01 µM (active). For `COc1ccc(NC(=O)c2cnc[nH]2)cc1S(=O)(=O)Nc1ccc(Br)cc1`, the Potency is 10.7 µM (active). Take `CCOCCCNC(=O)CCC(=O)NNc1nc2ccccc2c2nc(-c3ccccc3)nn12`: the Potency is 3.38 µM (active). As to `COc1ccc(-c2cn3cccnc3n2)cc1NC(=O)COc1ccccc1`, the Potency is 4.77 µM (active). As for `COc1cc(NC(=O)CSc2nc3ccccc3nc2Cc2ccccc2OC)cc(OC)c1`, the Potency was 0.301 µM (active).

As to `COCCCNC(=O)CCC(=O)NNc1nc2ccccc2c2nc(-c3ccccc3)nn12`, the Potency was 9.52 µM (active).

On to `Cc1cccc(NC(c2ccccc2C)c2ccc3ccc(C)nc3c2O)n1` (stereo not given), for which the Potency was 6.74 µM (active). To `COc1ccc(NC(=O)CSc2ncc(-c3ccc(Cl)cc3)[nH]2)cc1OC` belongs 0.849 µM (active); to `COc1ccc(CC(=O)Nc2c(C(=O)N3CCN(c4ccccc4F)CC3)oc3ccccc23)cc1OC`, “inactive”. For `COc1ccc(OCC(=O)Nc2cc(-c3nc4ccccc4s3)ccc2C)cc1`, the Potency was 0.379 µM (active). As for `O=C(CSc1nc2ccccc2n1Cc1cccc(Cl)c1)N1CCN(c2ccc(F)cc2)CC1`, the Potency was 3.38 µM (active). Consider `CCOc1ccc2nc(N3CCC(C(=O)Nc4ccccc4CC)CC3)sc2c1`, for which the Potency is 6.01 µM (active). Regarding `Cc1ccc(CSC2=Nc3ccccc3C3=NC(CC(=O)NCc4cccs4)C(=O)N23)cc1` (stereo not given), the Potency was 0.379 µM (active).

As to `COc1ccccc1NC(=O)Cc1c(C(=O)O)[nH]c2ccc(Cl)cc12`, the Potency entry is “inactive”.

On to `C=Cc1ccc(Cn2c(SCC(=O)N3CCN(c4ccc(F)cc4)CC3)nc3ccccc32)cc1`, for which the Potency was 3.38 µM (active). Take `Cc1cccc(NC(=O)Cn2c(=O)n(Cc3ccc(C(=O)NCc4ccc5c(c4)OCO5)cc3)c(=O)c3ccccc32)c1`: the Potency entry is “inactive”.

Take `CC1(C#N)CCN(c2c(C(=O)N3CCC(S(C)(=O)=O)CC3)cnc3cc(F)c(F)cc23)CC1`: the Potency result was “inactive”. Regarding `Cc1ccccc1C(=O)Nc1sc2c(c1C(=O)O)CCC(C(C)(C)C)C2` (stereo not given), the Potency entry was “inactive”. On to `Cc1ccccc1C(=O)Nc1cccc(-c2nc3cccnc3s2)c1`, for which the Potency was 6.74 µM (active).
